# Rows were chosen to be rich in hits. Some 0.92% of all compounds tested hit in one or more screens of this group.
# RPL19A TOR yeast = alters RPL19A-GFP fluorescence in TOR pathway yeast screen; S. cerevisiae RPL19A-GFP strain, flow cytometry, 3 h; active compounds read low; percent response vs DMSO, % at 10 µM; actives 0.3% (n = 330,000);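 active = percent response vs DMSO below 50%; inconclusive = fewer than 70 events counted for the yeast strain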;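 note: median channel GFP fluorescence of the barcoded RPL19A-GFP strain; ratio of sample median GFP to plate DMSO average so 100% = DMSO; lower means less RPL19A-GFP as with rapamycin TOR inhibition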
# CIT2-GFP yeast = yeast TOR pathway CIT2-GFP modulation | S. cerevisiae CIT2-GFP strain, flow cytometry, 3 h; 100 means same as DMSO wells | actives 0.065% (n = 320,000) | GFP response vs DMSO, % at 10 µM | AID 2029;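 active = GFP response relative to DMSO above a set limit, near the screen mean plus 3 SD, cut at about 150% in these data; inconclusive = Fewer than 70 cells measured for a yeast strain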;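 note: ratio of well median GFP fluorescence to mean of DMSO wells on the plate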
# AGP1 TOR yeast = modulators of TOR pathway AGP1-GFP in S. cerevisiae | S. cerevisiae AGP1-GFP multiplex flow cytometry, 3 h; GFP as percent of DMSO wells | GFP response vs DMSO, % at 10 µM | actives 0.02% (n = 320,000) | AID 2066;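 active = GFP response relative to DMSO above a set limit, near screen average plus 3 SD, cut at about 150% in these data; inconclusive = fewer than 70 cells counted for the yeast strain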;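 note: median GFP channel fluorescence of the gated AGP1 strain per well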
# LAP4-GFP MLPCN = yeast TOR pathway LAP4-GFP modulation; actives 0.34% (n = 320,000); S. cerevisiae LAP4-GFP multiplex, flow cytometry GFP, 3 h; median GFP as percent of DMSO wells; GFP response vs DMSO, % at 10 µM;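 active = GFP response vs DMSO above a set limit, about the screen mean plus 3 SD, cut at about 150% in these data; inconclusive = under 70 cell events counted for the yeast strain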
# MEP2-GFP yeast = yeast TOR pathway MEP2-GFP modulation | S. cerevisiae MEP2-GFP strain, flow cytometry GFP, 3 h; 100% = DMSO control level | GFP response vs DMSO, % at 10 µM | actives 0.51% (n = 330,000);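 active = GFP response versus DMSO above a set limit, roughly screen mean plus 3 SD, cut at about 180% in these data; inconclusive = fewer than 70 cells counted for a yeast strain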;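 note: median GFP fluorescence of the barcode-gated MEP2-GFP cells per well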
# An asterisk follows results filed as active; ? = inconclusive; . = not tested or not shown; [ ] = another dose, or the depositor's remark.
SMILES,RPL19A TOR yeast,CIT2-GFP yeast,AGP1 TOR yeast,LAP4-GFP MLPCN,MEP2-GFP yeast
COc1cccc(NC(=O)CN2CCN(S(=O)(=O)c3ccc(C(C)C)cc3)CC2)c1,40*[may fluoresce violet],?,?,76,119
CCN(CCCNC(=O)C1CCN(C(=O)c2cc3sccc3n2C)CC1)Cc1ccccc1,44*[may fluoresce violet],?,?,107,283*[may fluoresce violet]
CCOc1cc(S(=O)(=O)NCCCn2ccnc2)ccc1Cl,100,111,100,95,114
Cc1ccc(C2OC34CCCCCC3C(C#N)(C(=N)O4)C2(C#N)C#N)cc1 (configuration not stated),57,?,?,104,197*[may fluoresce violet]
O=C(O)c1ccc(N2C(=O)CC(N3CCN(c4cccc(C(F)(F)F)c4)CC3)C2=O)cc1 (configuration not stated),39*[may fluoresce violet],?,?,90,603*[may fluoresce violet]
Oc1ccc2oc3c(c2c1)CCCC3,45*[may fluoresce violet],?,?,84,350*[may fluoresce violet]
CSC(SC)=C(C#N)C(=O)c1ccccc1,93,70,95,152*,86
CCOC(=O)c1c(-c2ccccc2)oc2ccc(O)c(CN(C)C)c12,98,103,97,93,98
O=C(NCCNS(=O)(=O)c1ccccc1)N1CCOCC1,93,94,103,93,95
O=c1c2ccccc2nc(-c2ccccc2)n1CCN1CCOCC1,93,105,128,163*,134
COC(=O)/C(=C/c1c[nH]c2ccccc12)NC(C)=O,107,115,108,100,113
Cc1cc(NC(=O)CSC2=Nc3ccccc3C3=NC(Cc4ccccc4)C(=O)N23)n[nH]1 (configuration not stated),52,?,18,86,266*[may fluoresce violet]
CC(C)(C)c1ccc(S(=O)(=O)NCc2ccc(C(=O)NCC3CCCO3)cc2)cc1 (configuration not stated),106,.,96,75,90
O=C(Nc1nnc(-c2ccccc2)o1)c1cc(Cl)sc1Cl,102,100,99,103,103
Cc1cccnc1NC(=O)NC(=O)c1ccc(C(C)(C)C)s1,103,99,108,99,102
O=c1cc(C(F)(F)F)nc(SC/C=C/c2ccccc2)[nH]1,100,95,96,113,104
CCCCc1nc(C(N)=O)c2[nH]c(=O)n(-c3ccc(OC)cc3OC)c2n1,43*[may fluoresce violet],?,?,110,289*[may fluoresce violet]
CCOC(=O)/C=C1\SCC(=O)N1Cc1nnc(-c2ccccc2Br)o1,.,95,30,94,289*
COc1ccc(C2=CC3=C(Br)C(=O)C(C)(OC(=O)c4cccs4)C(=O)C3=CO2)cc1 (configuration not stated),65,?,18,141,159
O=C(CCNS(=O)(=O)c1ccc(Cl)cc1)NCc1cccnc1,29*[may fluoresce violet],?,?,118,252*[may fluoresce violet]
COc1ccc(S(=O)(=O)N2CCC(C(=O)Oc3ccc(C)cc3)CC2)cc1OC,90,95,97,85,86
N#Cc1cc2c(=O)n3ccccc3nc2n(CCCN2CCOCC2)c1=O,47*[may fluoresce violet],?,73,96,241*[may fluoresce violet]
O=C(CNC(=O)c1ccncc1)N/N=C/c1cccc([N+](=O)[O-])c1,122,170*,106,123,156
Cc1cccc(NC(=O)c2cc(S(=O)(=O)N3CCCC3)cn2C)c1,103,125,109,108,95
COc1cc(/C=C/C(=O)OCC(=O)NC2CC2)cc(S(=O)(=O)N2CCc3ccccc32)c1OC,102,118,100,103,102
SMILES,RPL19A TOR yeast,CIT2-GFP yeast,AGP1 TOR yeast,LAP4-GFP MLPCN,MEP2-GFP yeast
CCN1CCN(CCNC(=O)c2ccc3nc(-c4cccc(C)c4)c(-c4cccc(C)c4)nc3c2)CC1,16*[may fluoresce violet],?,?,80,138
C[C@H]1O[C@@H](n2cc(F)c(=O)[nH]c2=O)[C@H](O)[C@@H]1O,41*[may fluoresce violet],?,?,?,?
O=C(COC(=O)c1cccc(S(=O)(=O)N2CCOCC2)c1)c1ccccc1,53,?,15,75,308*[may fluoresce violet]
O=c1cc(/N=C/c2coc3cc(Br)ccc3c2=O)[nH]c(=S)[nH]1,97,95,100,96,96
CN(C)N1C(N)=C(C#N)C(c2cccnc2)C2=C1CC(C)(C)CC2=O (configuration not stated),.,?,?,81,299*[may fluoresce violet]
CN1C(=S)SC(C)(C)C1N(O)C(=O)Nc1ccc(Cl)cc1 (configuration not stated),99,.,101,99,98
COc1ccc(S(=O)(=O)NCCNC(=O)N2CCOCC2)cc1,97,173*[may fluoresce green],125,114,114
C=C(C)[C@H]1CC=C(C)/C(=N/NC(=O)CNc2ccccc2OC)C1,31*[may fluoresce violet],?,?,119,223*[may fluoresce violet]
Cc1cccc(-n2nnc(C(=O)NCc3ccco3)c2N)c1,18*[may fluoresce violet],?,?,?,?
CC(=O)NC(=S)NNC(=O)CCc1ccccc1,95,94,101,107,100
COC(=O)c1cc(S(=O)(=O)C(C)C)c(S(C)=O)s1 (configuration not stated),32*[may fluoresce violet],?,?,78,435*[may fluoresce violet]
CCOc1ccc(Nc2nc(N(C)c3ccccc3)nc(N)c2[N+](=O)[O-])cc1,63,102,28,94,199*
COC(=O)c1ccc(CS(=O)(=O)c2ccc(F)cc2)o1,66,149,142,152*,536*
CC(=O)NC(NC(C)=O)c1ccc(N(C)C)cc1,39*[may fluoresce violet],?,26,105,219*[may fluoresce violet]
O=C(NCc1cccnc1)NC(=O)c1ccc(Cl)cc1,101,104,101,93,104
O=C(c1ccco1)N1CCN(C(c2coc3ccc(Cl)cc3c2=O)c2nnnn2C2CCCC2)CC1 (configuration not stated),20*[may fluoresce violet],?,?,93,416*[may fluoresce violet]
Cc1cccc(NC(=O)CN2CCc3cc4c(cc3C2C)OCCCO4)c1 (configuration not stated),95,96,101,112,89
Cc1cccn2c(=O)c3cc(C(=O)NCCN4CCOCC4)c(=N)n(CCc4ccccc4)c3nc12,47*[may fluoresce violet],?,90,94,210*[may fluoresce violet]
COc1ccc(C(=O)N(C(C)C)C(C)C)c(OC)c1,38*[may fluoresce violet],?,?,89,234*[may fluoresce violet]
O=C(O)c1ccc(-c2ccc(/C=c3/sc4nc5ccccc5n4c3=O)o2)cc1Cl,28*[may fluoresce violet],?,?,62,783*[may fluoresce violet]
CCC[n+]1c2ccccc2cc2ccccc21,83,?,16,103,139

# Assay outcomes (PubChem)
